Laboratory results published in PubChem BioAssay (Tox21).
Records with an inconclusive call do not appear. A call without a number means that no potency is given here. The source made the active and inactive calls. Calls follow the shape of the full dose curve.

Biological target: Beta-2 adrenergic receptor (Homo sapiens) (UniProt P07550)
Test: Adrenergic beta2 receptor (ADRB2) small molecule agonists, cell-based qHTS assay (AID 1963593);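 also: CHO cells stably overexpressing human ADRB2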
Method in brief: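 CHO cells stably over-expressing ADRB2 were plated overnight at 37C, then dosed with compounds plus a stimulation mix containing 100uM IBMX and 25uM Ro-20-1724 for 0.5hr at room temperature. cAMP was measured by HTRF competition, 1hr.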

Chain of Beta-2 adrenergic receptor (Homo sapiens) (P07550 whole entry, looked up): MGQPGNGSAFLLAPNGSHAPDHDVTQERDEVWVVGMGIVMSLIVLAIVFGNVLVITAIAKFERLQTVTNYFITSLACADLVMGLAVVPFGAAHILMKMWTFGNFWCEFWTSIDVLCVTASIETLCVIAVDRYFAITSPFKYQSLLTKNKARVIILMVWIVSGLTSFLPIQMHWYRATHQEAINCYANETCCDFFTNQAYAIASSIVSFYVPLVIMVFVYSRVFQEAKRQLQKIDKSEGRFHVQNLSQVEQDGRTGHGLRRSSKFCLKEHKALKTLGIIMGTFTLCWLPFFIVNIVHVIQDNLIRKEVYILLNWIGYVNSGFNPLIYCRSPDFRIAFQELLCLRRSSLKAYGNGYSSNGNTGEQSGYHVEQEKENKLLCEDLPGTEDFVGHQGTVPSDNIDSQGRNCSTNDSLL

Compound | Potency
COc1nc(NC(C)C)nc(NC(C)C)n1 | inactive
CCCCN(CCCC)N=O | inactive
O=[N+]([O-])c1ccccc1 | inactive
O=C1C=CC(=O)C=C1 | inactive
COC(C)(C)C | inactive
Clc1ccc(C(Cl)(Cl)Cl)c(Cl)c1 | inactive
CC(O)CN(CC(C)O)CC(C)O (stereo not drawn) | inactive
C=CC#N | inactive
Cc1ccc(CCl)cc1 | inactive
COc1ccc2c3c1O[C@H]1[C@@H](O)C=C[C@H]4[C@@H](C2)N(C)CC[C@@]341 | inactive
CC(C)=CC1C(C(=O)OCN2C(=O)C3=C(CCCC3)C2=O)C1(C)C (stereo not drawn) | inactive
Cc1cc(Cl)ccc1OCC(=O)O | inactive
CN(C)P(=O)(N(C)C)N(C)C | inactive
CCCC(=O)Cl | inactive
N#Cc1cc([N+](=O)[O-])ccc1N | inactive
CC1(C)[C@H](C(=O)O[C@H](C#N)c2cccc(Oc3ccccc3)c2)[C@@H]1/C=C(\Cl)C(F)(F)F | inactive
C=C(C)[C@@H]1CC=C(C=O)CC1 | inactive
Cc1ncc(CNC(=O)N(CCCl)N=O)c(N)n1 | inactive
CC(Cl)C(=O)O (stereo not drawn) | inactive
CCCC(C)(COC(N)=O)COC(N)=O | inactive
COC(=O)Nc1cccc(OC(=O)Nc2cccc(C)c2)c1 | inactive
NCCc1ccc(O)cc1 | inactive
CCC(=O)OC1(c2ccccc2)CCN(C)CC1 | inactive
Nc1ccccc1C(=O)OCCc1ccccc1 | inactive
C[C@]12CCC(=O)C(O)=C1CC[C@@H]1[C@@H]2CC[C@]2(C)C(=O)CC[C@@H]12 | inactive

Compound | Potency
ClCCN1CCCC1 | inactive
Clc1ccc(C(Cl)(Cl)Cl)cc1 | inactive
C=CCN=C=S | inactive
CC(Oc1ccc(Cl)cc1Cl)C(=O)O (stereo not drawn) | inactive
CC1(C)CC(=O)CC(C)(C)N1[O] | inactive
CN1C(=O)NC(=O)C(C)(C2=CCCCC2)C1=O (stereo not drawn) | inactive
Nc1ncc([N+](=O)[O-])s1 | inactive
Cc1ccc(O)c(C)c1 | inactive
Cc1ccc(N)c(N)c1 | inactive
c1ccc(-c2cccc(-c3ccccc3)c2)cc1 | inactive
O=S(=O)(c1ccccc1)c1ccccc1 | inactive
N#CN=C(N)N | inactive
CC(C(=O)c1ccccc1)N(C)C (stereo not drawn) | inactive
O=C(O)C(Cl)(Cl)Br | inactive
CCN(N=O)C(N)=O | inactive
CN1CC[C@]23c4c5ccc(O)c4O[C@H]2[C@@H](O)CC[C@H]3[C@H]1C5 | inactive
CC1(C)C(=O)NC(=O)NC1=O | inactive
Cc1cc(Cl)ccc1O | inactive
ClC(Cl)(Cl)Br | inactive
C=CCN(CC=C)C(=O)C(Cl)Cl | inactive
C=CCN1CC[C@]23CCCC[C@H]2[C@H]1Cc1ccc(O)cc13 | inactive
C[C@H]1C(=O)O[C@@H]2CCN3CC=C(COC(=O)[C@](C)(O)[C@]1(C)O)[C@H]23 | inactive
Cc1ccc(-c2nc3ccc(C)cn3c2CC(=O)N(C)C)cc1 | inactive
NCC(O)c1ccc(O)cc1 (stereo not drawn) | inactive
Cc1cc(O)ccc1Cl | inactive

Compound | Potency
Cn1c(N)nc2c3cccnc3ccc21 | inactive
N#CCBr | inactive
Brc1ccc(Oc2cc(Br)c(Br)cc2Br)c(Br)c1 | inactive
COS(=O)(=O)OC | inactive
C[N+]1(C)CCCCC1 | inactive
Clc1nc(Cl)nc(Nc2ccccc2Cl)n1 | inactive
COC(=O)c1c(C(F)F)nc(C(F)(F)F)c(C2=NCCS2)c1CC(C)C | inactive
ClCC1CO1 (stereo not drawn) | inactive
CC(C)=CCN1CC[C@@]2(C)c3cc(O)ccc3C[C@@H]1[C@@H]2C | inactive
O=c1c2ccccc2c(=O)c2c1cc(Cl)c1[nH]c3c([nH]c12)c(Cl)cc1c(=O)c2ccccc2c(=O)c13 | inactive
COCC(=O)N(c1c(C)cccc1C)N1CCOC1=O | inactive
Nc1nc(=S)[nH][nH]1 | inactive
NC(=O)CCl | inactive
CCC(C)(C#N)N=NC(C)(C#N)CC (stereo not drawn) | inactive
O=C(O)c1cc(Cl)ccc1Cl | inactive
c1nc[nH]n1 | inactive
O=[N+]([O-])c1ccc(CBr)cc1 | inactive
O=C(O)C(Br)Br | inactive
C#C[C@]1(O)CC[C@H]2[C@@H]3CCC4=CC(=O)CC[C@]4(C)[C@H]3CC[C@@]21C | inactive
Clc1ccc(C2(Cn3cncn3)OCCO2)c(Cl)c1 | inactive
CC(C)c1cccc(C(C)C)c1O | inactive
O=[N+]([O-])c1ccc(Oc2ccc(Cl)cc2Cl)cc1 | inactive
O=C(O)c1nc(Cl)ccc1Cl | inactive
